108 molecules from ChEMBL document CHEMBL4513216, “Probing the Open Global Health Chemical Diversity Library for Multistage-Active Starting Points for Next-Generation Antimalarials” (ACS Infect Dis, 2020) can be followed below.

Among all 69,000 compounds or so, about 8,600 (12%) showed an effect of 50% or more. The sample as a whole holds a higher share of strong results than the screen did.

The experiment has as its system Plasmodium berghei. Briefly: Screen against P. berghei liver stage (PbLuc), transformed with Luciferase, at 10uM. The note with it: tested at 10 uM. It counts as functional, HepG2.
For `Cc1ccc(S(=O)(=O)N(CCO)C2CC2)cc1N(C)C`, the INHIBITION was 21.3%. As for `CC(C)Cc1cc(C(=O)NC(C)C)[nH]n1`, the figure is 50.8%. Regarding `CCN(CC)C(=O)Cn1ccc2cc(NC(=O)C3CCCCC3)ccc21`, the INHIBITION is on record as -3.202%.

As for `COc1ccc2c(c1)CCCN2C(=O)CN1CCOC(CN(C)C)C1` (stereo not drawn), the INHIBITION is on record as 3.68%. As for `COCC(NC(=O)c1ccoc1C)c1cccc(C(F)(F)F)c1` (stereo not drawn), the figure is 17.8%; as for `Cc1ccc(CN2CCC3(CC2)CC(c2cccnc2)C(=O)N3C)o1` (stereo not drawn), 55.4%; as for `COCCOCC(=O)N(Cc1cccc(C)c1)C(C)C`, 5.94%. As for `COc1ccc(-c2n[nH]cc2CNC2CCN(C3CC3)CC2)cc1`, the figure is -39.6%. Consider `Cn1c(C(=O)N2CC[C@@]3(O)CCCC[C@H]3C2)cc2ccccc21`, for which the INHIBITION amounted to -9.51%. Regarding `CC1CCN(CC2CCCN(C(=O)Nc3ccccn3)C2)CC1` (stereo not drawn), the INHIBITION is 55%. For the molecule `CN(Cc1cc(=O)c(O)co1)C1CCN(c2ccc(F)cc2)CC1`, the INHIBITION is on record as 53.5%. As for `Cc1ccc(C(=O)N2CC[C@@]3(C[C@@H](NS(C)(=O)=O)CCO3)C2)s1`, the figure is 50.9%; as for `O=C(Nc1ccccc1)C1CCCN(c2cc(-n3cncn3)ncn2)C1` (stereo not drawn), 50.2%; as for `Cc1c(C(C)NCc2cnn(C)c2)cnn1-c1ccccc1` (stereo not drawn), 43%. As for `Cc1cnn(CC2CCCN2C(=O)CCc2ccncc2)c1` (stereo not drawn), the figure is -14%; as for `CC(C)NC(=O)c1nnn(-c2cccc(F)c2)c1C1CC1`, -18.9%; as for `CN(CC1(C)COC1)C(=O)c1cc(-c2ccn(C)n2)nc2ccccc12`, 18.2545%.

`COC(=O)CCC(=O)N1CCC2(CN(Cc3cccc(Cl)c3)C2)C1`: the INHIBITION amounted to 57.9%. As for `Cc1ccc(S(=O)(=O)n2ccn(C(=O)COc3ccccc3)c2=O)cc1`, the figure is 44.1%; as for `O=C(c1ccccc1)N1CCO[C@@H]2CN(c3cnccn3)C[C@@H]2C1`, 37.9%. As for `O=C(O)Cn1nc(C2CC2)c2c(-c3cccs3)ccnc21`, the figure is 11.6%; as for `Cc1nc(CN2CCC(N3CCN(C)C3=O)CC2)no1`, 11.2%; as for `CSCC(CCO)Nc1cccc(C(F)(F)F)n1` (stereo not drawn), 22.8%. In the case of `O=C(NCC1CCCO1)c1nc2c(s1)CCCN2c1ncccn1` (stereo not drawn), the INHIBITION is on record as -4.32%.

Consider `Cn1c(=O)n(C)c2nc(Br)c(CC(=O)c3ccccc3)n2c1=O`, for which the INHIBITION worked out at 37.3%.

In the case of `Cc1cc(-c2nn(C)c(Cl)c2CN2CCCCC(N)C2)no1` (stereo not drawn), the INHIBITION turned out to be 48.5%. For `O=C(NCCCn1cncn1)N1CCC(N2CCCCC2)CC1`, the INHIBITION came out at -17.167%.

As for `Cc1nccn1-c1nccnc1C1CCCN(C)C1` (stereo not drawn), the INHIBITION is reported as 34.55%.

`O=C(C1CC(=O)N(C2CC2)C1)N1CCC(Oc2ccccc2Cl)CC1` (stereo not drawn): the INHIBITION turned out to be -6.88%. Consider `CO[C@H]1CC[C@H]2[C@H]1OCCN2C(=O)c1ccc(C)nc1`, for which the INHIBITION came out at -6.39%.

On to `Cn1cncc1-c1nnc([C@H]2CCN(Cc3ccc(CO)o3)C2)o1`, for which the INHIBITION was -18.2%. As for `c1cnn(CC2CCCN2c2ncnc3ccsc23)c1` (stereo not drawn), the INHIBITION is listed as 57.8%. Turning to `Cc1cc(S(=O)(=O)N2CC[C@@H](O)C2)c(Cl)cc1F`, the INHIBITION is given as -46.4%. Then `CCN(Cc1ccc(C(C)=O)cc1)CC1CCOCC1`, with 14.6%. Then `O=C(Nc1cccc(CN2CCOC2=O)c1)N1CCCC1`, with 53.8%; and `COCCC(=O)N1CCC2(CN(Cc3ccc(OC)c(F)c3)C2)C1`, with -44.8%; and `CSCC(C)(O)CNS(=O)(=O)c1cccc(Cl)c1` (stereo not drawn), with -33.5%. As for `CCCn1nc(C(=O)NC2(c3ccc(Cl)cc3)CCCC2)ccc1=O`, the figure is -51.3%; as for `CN1[C@@H]2CC[C@H]1CN(C(=O)c1nnc3n1CCCC3)CC2`, -151%; as for `Cc1ccc(CN2CCCC3(COCCN(Cc4c[nH]nn4)C3)C2)o1` (stereo not drawn), 30.5%. Regarding `O=C(c1cnco1)N1CCC(Cc2cccc3ncccc23)CC1`, the INHIBITION is recorded as 44.9%. Regarding `Cc1nccn1-c1cccc(C2CCCN(C3CCCC3)C2)n1` (stereo not drawn), the INHIBITION was 36.7%. As for `CO[C@H]1CN(C(=O)c2ccc[nH]2)[C@@H]2COC[C@H]12`, the figure is -29%; as for `CN(Cc1cccnc1)C1CC2(CCN(C(=O)c3ccnnc3)CC2)C1`, 53.9%; as for `CO[C@H]1CN(C(=O)c2ccc(-c3ccccc3)[nH]2)CC[C@H]1N`, -22.4%. In the case of `Cc1noc(C)c1CN(C)CC(c1cccs1)N1CCOCC1` (stereo not drawn), the INHIBITION was found to be -54.6%. Then `COCc1ccc(CNC(=O)C2=NN(c3ccccc3)C(=O)CN2)cc1`, with 51.6%; and `Cc1nnc2n1CCN(C(=O)C1CCC(n3cccc3)CC1)C2` (stereo not drawn), with 20.8%; and `CCNc1ncc(C(=O)Nc2nnc(N3CCCCC3)[nH]2)s1`, with 51.1%. Then `Cc1ccc(-c2nc(C(=O)N3CCOCC3)cs2)c(C)c1`, with -3.85%. Then `CC(=O)c1cn(CC(=O)N[C@H](C(=O)O)C(C)C)c2ccccc12`, with 35.1%; and `CC(C)N1CCc2c(C(=O)N3CCOCC3)nn(C)c2C1`, with 42.1%; and `Clc1snnc1CN1CCCC(Cn2cncn2)C1` (stereo not drawn), with 62.1%. `O=C(c1ccncc1)N1CCCn2c(CN3CCCC3)nnc2C1`: the INHIBITION was 35.7%. Then `CC(C)NC(=O)N1Cc2nccn2CC(COc2cccnc2)C1` (stereo not drawn), with 22.4%. Then `Cc1noc(C)c1-c1cccc(C2CN(CC(=O)N(C)C)CCO2)n1` (stereo not drawn), with 24.35%. As to `CN(C)C(=O)N1CCc2onc(C(=O)Nc3cccnc3)c2C1`, the INHIBITION is given as -40.5%. With `CN(CC(=O)NS(=O)(=O)c1ccsc1)Cc1ccccc1`, the INHIBITION is listed as 9.76%. Take `COc1ccc(OCc2nc(C(=O)N3CCCNC(=O)C3)co2)cc1`: the INHIBITION came out at 53.6%. Then `Cc1csc(CNc2cccc(OCCN3CCCC3)c2)n1`, with 28%. Then `COc1cc2c(c(OC)c1OC)CCN(CCn1nc(C)cc1C)CC2`, with 36.3%. `Cc1ncc(Cl)c(C(=O)N2CCCC(n3nc(C)nc3C)C2)n1` (stereo not drawn): the INHIBITION turned out to be 17.265%. As for `Cc1cccc(NC(=O)[C@@H]2CCCN2Cc2nnc(C(C)C)n2C)n1`, the figure is 24.3%; as for `O=C(c1ccc[nH]1)N1CCCn2c(CN3CCCCC3)nnc2C1`, 42.1%; as for `O=C(c1cscn1)N1CCC2(CCN(Cc3cccs3)CC2)C1`, -5.12%. As for `Cn1nc2c(cc1=O)CN(Cc1nc(-c3cccnc3)no1)CC2`, the figure is 13.3%. Then `Cc1cnc(C(NC(=O)NCC2(CO)CC2)C2CC2)s1` (stereo not drawn), with 22.8%; and `COCCN1CCO[C@H]2[C@H](OCc3cccc(C)n3)CC[C@@H]21`, with -8.25%.

As to `O=C1OC2(CCNCC2)CN1CC(=O)N1CCCC1c1ccco1` (stereo not drawn), the INHIBITION is given as 16.8%. `CNc1ncccc1CN1CCC1c1cc(N)nc(C)n1` (stereo not drawn): the INHIBITION stood at 10.9%.

In the case of `COc1ncccc1CNC(=O)c1ccc(C)[nH]c1=O`, the INHIBITION was 20.5%. As for `CC(=O)NCCCn1ncc2c(C)cccc21`, the INHIBITION is recorded as 35.8%.

Turning to `CC(C)(C)n1nc(C(=O)NC2CCN(CC(N)=O)CC2)cc1C1CC1`, the INHIBITION is 5.03%.

Turning to `CCc1nccn1-c1nccnc1C1CCN(C(=O)COC)CC1`, the INHIBITION is listed as 67.7%. Then `CCOCc1cnc2n1CCN(C(=O)C1=CCCC1)C2C` (stereo not drawn), with 5.96%.

Consider `O=C(c1cccnc1)N1CCCC(c2ncncc2-c2ccncc2)C1` (stereo not drawn), for which the INHIBITION is listed as 44.8%. Then `COc1ccc(C2SCC(=O)N2c2ncc(C)s2)cc1` (stereo not drawn), with 24.7%; and `COc1ccc(C(=O)N2CC[C@](C)(O)[C@H](C)C2)cc1N1CCOCC1`, with 54.4%; and `CO[C@H]1CN(S(=O)(=O)c2ccc(F)cc2)C[C@@]12CCCO2`, with -23.4%. As for `CCc1ccc(-c2c(C)c(-c3cnn(C)c3)nc(N)c2C#N)o1`, the figure is -7.7%; as for `Cc1cc(NC(=O)N2CCN(C)CC2C)n(C)n1` (stereo not drawn), 40.5%. Then `Cc1c(Cl)cccc1NC(=O)CN(Cc1cccnc1)C(C)C`, with 73.2%; and `CCOCCCNc1nc(O)cc(C2CC(=O)N(C)C2)n1` (stereo not drawn), with 56.9%. On to `CN(CC1CCCO1)c1nc(-c2cccnc2)nc2c1CCNCC2` (stereo not drawn), for which the INHIBITION amounted to 7.43%. Regarding `Cc1cccc(CN2CCc3ncnc(-c4ccsc4)c3CC2)n1`, the INHIBITION is given as 53.2%.

Regarding `CC(C)Cn1cc(C(=O)NC2CCS(=O)(=O)C2)c2ccccc2c1=O` (stereo not drawn), the INHIBITION is reported as 28.6%. With `Cc1cnn(C2CCCN(C(=O)c3ccc(-n4cnnn4)cc3)C2)c1` (stereo not drawn), the INHIBITION is listed as 47.4%. On to `O=C(Cc1ccccc1)N1CCC2(CC1)CN(c1ncccn1)CCO2`, for which the INHIBITION is 50.9%.

As to `Cc1nc(C2CCCN2Cc2cc(Cl)c3c(c2)OCCO3)no1` (stereo not drawn), the INHIBITION is on record as 45.4%.

With `O=C(c1cocn1)N1C[C@H]2CCC[C@@]2(COCc2cccnc2)C1`, the INHIBITION is given as 9.63%. Then `FC(F)(F)c1n[nH]c2c1CN(Cc1cn3ccccc3n1)CC2`, with 49.1%; and `Cc1cc(NC(=O)CN2CCn3c(C)nnc3C2)no1`, with 45.1%. As for `CC(C)C1CN(C(=O)c2cn3cc(Cl)cnc3n2)CCCN1CC1CC1` (stereo not drawn), the figure is 60.3%; as for `O=C1CC(N(C(=O)c2ccc(F)c(F)c2)C2CC2)C(=O)N1` (stereo not drawn), 15.3%; as for `Cc1cc(CNC(=O)CCCN2CCCCC2)n(C)n1`, 73.6%. Then `CCc1nc(C)sc1CN1CC[C@@](O)(C2CCOCC2)[C@H](C)C1`, with -10.9%; and `CCCn1nnnc1COC(=O)C1COc2ccc(Cl)cc2C1` (stereo not drawn), with 32.3%. Consider `COc1cccc(C(=O)NC(C)CCN2CCOCC2)c1F` (stereo not drawn), for which the INHIBITION worked out at 34.1%. As for `O=C1CC2(CCN(Cc3cccnc3)C2)CN1c1ccc2c(c1)OCO2` (stereo not drawn), the figure is 22.9%; as for `COc1ccc(C(=O)Nc2c(C)nn(C(C)C)c2C)cc1`, 10%.

As to `O=C(Cc1cccc(F)c1)NCCNc1ncccn1`, the INHIBITION is 37.4%. As to `Cn1nc(C(=O)NCc2ccc(OC3CCCCC3)nc2)ccc1=O`, the INHIBITION is on record as 47.7%. As for `Cc1noc(C)c1CN1CCO[C@H]2CN(Cc3cncn3C)C[C@H]21`, the figure is 18.5%. Turning to `CC/C=C(\C)CN1CCC(CNC(=O)c2ccnc(N)c2)C1` (stereo not drawn), the INHIBITION is recorded as -5.8%. For `CCOC(=O)C1CCN(C(=O)CN2CCCC2c2ccsc2)CC1` (stereo not drawn), the INHIBITION amounted to 54.6%. As for `Cc1cc(CN2C[C@@H]3CN(C(=O)c4ccco4)CCO[C@@H]3C2)no1`, the figure is 12%; as for `CC(C(=O)N1CCN(Cc2ccc(C#N)cc2)CC1)n1ccnc1` (stereo not drawn), 23.5%; as for `CN1CC(c2ccccc2)CC12CCN(C(=O)c1cccnc1)CC2` (stereo not drawn), 51.2%.
